PLK1 PBD inh: Plk1 polo box domain binding inhibitors, primary screen, biochemical, fluorescence polarization. Plk1 PBD phosphopeptide binding. 97,000 compounds, 0.13% hits. inhibition, %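 (tested at about 20 µM)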; in the data active = inhibition above about 34%, passing the limit was not always enough
CYP2C9 inhib: blockers of cytochrome P450 2C9 activity – biochemical, luminescence, ADME assay, primary screen; P11712; inhibition, % at 5 µM; 96,000 compounds, 20% hits; CYP2C9 Supersomes, luciferin-H conversion;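 active = blocking of liver enzyme CYP2C9 beyond about 50% at 5 µM, limit read from the data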
CYP2C9 act: human CYP2C9 activators, primary screen, biochemical, luminescence. recombinant CYP2C9, luciferin-H conversion; hits give high values; factor 1 = untreated enzyme, 0 = blocked. activation factor at 5 µM. 96,000 compounds, 1.4% hits. AID 1024, 2008;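 active = activation factor of 2 or more for CYP2C9 at a 5 µM dose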
CYP2C19 inhib: blockers of cytochrome P450 2C19 activity – biochemical, luminescence, ADME assay, primary screen; CYP2C19 Supersomes, luciferin-H EGE luminescence, 30 min; inhibition, % at 5 µM; 96,000 compounds, 21% hits; AID 778, 2007;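 active = CYP2C19 inhibition above a set limit at 5 µM in the primary screen, cut at about 50% in these data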
Target sequence (P33261 whole entry, looked up): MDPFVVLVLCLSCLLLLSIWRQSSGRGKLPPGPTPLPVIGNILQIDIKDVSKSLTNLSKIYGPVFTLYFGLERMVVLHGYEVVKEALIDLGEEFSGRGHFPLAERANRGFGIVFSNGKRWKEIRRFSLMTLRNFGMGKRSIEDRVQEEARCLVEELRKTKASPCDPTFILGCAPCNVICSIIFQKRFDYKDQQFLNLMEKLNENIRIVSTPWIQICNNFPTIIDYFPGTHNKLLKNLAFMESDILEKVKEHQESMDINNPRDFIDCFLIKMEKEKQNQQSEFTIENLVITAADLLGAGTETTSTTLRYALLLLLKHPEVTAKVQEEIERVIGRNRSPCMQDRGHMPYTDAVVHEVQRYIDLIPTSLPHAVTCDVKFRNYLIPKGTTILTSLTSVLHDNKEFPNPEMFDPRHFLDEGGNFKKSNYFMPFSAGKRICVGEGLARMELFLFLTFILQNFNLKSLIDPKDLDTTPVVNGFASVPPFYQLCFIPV
PLK1 inh: human PLK1 kinase inhibitors, primary screen, biochemical, TR-FRET. inhibition, % at 10 µM. recombinant PLK1 kinase, TR-FRET peptide phosphorylation. Serine/threonine-protein kinase PLK1 (Homo sapiens), P53350. 97,000 compounds, 0.53% hits. AID 619, 2007;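 active = inhibition of 50% or more in the single-concentration screen; inactive = inhibition below 50%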
CYP2C19 act: human CYP2C19 activators, primary screen, biochemical, luminescence | 96,000 tested, under 10 active | recombinant CYP2C19, luciferin-H EGE luminescence; hits give high values; 0 = fully inhibited enzyme, 1 = untreated enzyme | activation factor at 5 µM;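 active = activation factor of at least 2 at 5 µM in the primary screen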
Each line names hits and unclear results; the compound was inactive in the other large screens. Compounds with a hit are over-represented: about 28% of the library has one in this group of screens.

Cc1cc2ccccn2c1C(=O)c1ccncc1	CYP2C9 inhib 65, CYP2C19 inhib 98
O=c1sc2ccccc2n1CCCOc1ccccc1	CYP2C9 inhib 62.2
CCc1nccn1C(=O)c1cnn2c(C(F)F)cc(-c3ccccc3)nc12	none
COc1ccc(N(CC(=O)NCc2ccco2)S(C)(=O)=O)cc1OC	CYP2C19 inhib 82.8
CCOc1ccc(/C=N/NC(=O)c2ccc(Cn3cc([N+](=O)[O-])cn3)o2)cc1	CYP2C9 inhib 59
Cc1ccccc1-n1nnnc1SCc1csc(-c2ccccc2)n1	CYP2C9 inhib 93.1, CYP2C19 inhib 96.6
NC(=S)NNc1cc(Cl)cc(Cl)c1	none
CCOC(=O)CC(=O)CSc1nc(N)c(C#N)c(-c2ccc(Cl)cc2)c1C#N	CYP2C9 inhib 61.8, CYP2C19 inhib 83.8
CCn1c(Cc2cccc3ccccc23)nnc1SCC(=O)Nc1nccs1	PLK1 inh 65.3 (no result: CYP2C9 inhib, CYP2C9 act, CYP2C19 inhib, CYP2C19 act)
CC(C)(C)NC(NC(=O)Cc1ccccc1)C(Cl)(Cl)Cl (centres undefined)	CYP2C19 inhib 69.8
O=C(CCS(=O)(=O)c1ccc(Br)s1)NCc1ccc2c(c1)OCO2	CYP2C9 inhib 81
Cc1ccc(C(=O)CNc2ccc(Br)cc2)cc1	CYP2C19 inhib 75
CC(C)CCn1c(-c2nonc2N)nc2ccccc21	none (no result: CYP2C9 inhib, CYP2C9 act, CYP2C19 inhib, CYP2C19 act)
COc1ccc(N(C(=O)c2ccc(Cl)cc2)C2=CC3CCC(C2)N3C)cc1 (centres undefined)	none
CCCc1cc(=O)[nH]c(Nc2ccc(OC)c(Cl)c2)n1	CYP2C9 inhib 72.4
COc1cccc(CNC(=O)C2=C(C)C(=O)OC23CCC(C)CC3)c1 (centres undefined)	CYP2C19 inhib 90.6
CC1=NOC(=O)/C1=C\c1ccc(-c2ccc(Cl)cc2Cl)o1	none
COCCn1c(Cc2ccccc2)nnc1SCC(=O)N(C)C	none
Cc1sc2ncn(CC(=O)OCC(=O)NC(C)(C)C)c(=O)c2c1C	none
COc1cc2c(C)nc3onc(-c4ccccc4)c3c2cc1OC	CYP2C9 inhib 77.4, CYP2C19 inhib 54.5
CC1CCCCN1CCNS(=O)(=O)c1ccc2c(c1)oc(=O)n2C (centres undefined)	none
O=C(c1ccccc1)N1CCN(c2ccc(Cl)cc2)CC1	CYP2C9 inhib 68, CYP2C19 inhib 98
CCOC(=O)/C(N=O)=C(\O)C1CCN(C(=O)OCC)CC1	none
Cn1cccc1CC(=O)N/N=C\c1cccs1	none
CCOC(=O)c1cnc(SC2CCc3ccccc3C2=O)nc1N (centres undefined)	CYP2C19 inhib 81
CCc1nnc(SCc2ccc(OC)c(Br)c2)n1N	CYP2C19 inhib 57.9 (no result: PLK1 PBD inh, PLK1 inh)
CCOc1ccc(C(=O)Nc2ccccc2N2CCOCC2)cc1	none
CC(=O)c1ccc(N2CCN(c3ccc(S(=O)(=O)N4CCN(C)CC4)cn3)CC2)cc1	none
CC(=O)c1oc2ccccc2c1NC(=O)CN1CCCCC1	none (no result: CYP2C9 inhib, CYP2C9 act, CYP2C19 inhib, CYP2C19 act)
Nc1nc(CN2CCc3ccccc3C2)nc(Nc2ccccc2)n1	CYP2C9 inhib 52
COc1ccc(C)cc1S(=O)(=O)N(CC(=O)Nc1cccc([N+](=O)[O-])c1)c1cc(C)cc(C)c1	CYP2C9 inhib 93
COc1cccc(N2C(=O)C3CCCN3C2c2ccc(N(C)C)cc2)c1 (centres undefined)	none
O=C(O)Cn1cnc2ccccc2c1=O	none
CCS(=O)(=O)N1CCN(C2CCC(C)CC2)CC1 (centres undefined)	none
Cc1ccc(OC(=O)c2cccc(C(=O)Oc3ccc(C)cc3)n2)cc1	none
Nc1nc(SCC(=O)N2N=C3/C(=C/c4ccco4)CCCC3C2c2ccco2)n[nH]1 (centres undefined)	CYP2C19 inhib 50.7
O=C(CCC(=O)OCc1ccc(C(=O)Oc2ccccc2)cc1)Nc1cccc2ccccc12	none
CCCCCCC1CCC(C(=O)Nn2c(C)nc3ccccc3c2=O)CC1 (centres undefined)	CYP2C9 inhib 91
O=C(CSc1nnc(NC(=O)CN2CCOCC2)s1)Nc1ccccc1	none
COc1ccc(C)cc1-n1nnnc1SCn1nnc2ccccc2c1=O	none
O=C(/C=C/c1ccccc1Cl)NCCc1ccccc1	none
O=P1(Nn2cnnc2)C=C(c2ccccc2)OC(c2ccccc2)=C1	none
c1ccc(-n2nnnc2-n2cnc3ccccc32)cc1	CYP2C19 inhib 82
CCOC(=O)CSc1nnc(CNC(=O)c2ccc(OC)cc2)n1-c1ccc(OC)cc1	none
O=C(NCc1ccccc1)C1CC(=O)N(c2ccc(OCC(=O)N3CCCC3)cc2)C1 (centres undefined)	none (no result: CYP2C9 inhib, CYP2C9 act, CYP2C19 inhib, CYP2C19 act)
O=C(NCC1CCCO1)c1ccc(CS(=O)(=O)c2c(Cl)cccc2Cl)o1 (centres undefined)	CYP2C19 inhib 54
O=C(NCCc1ccc(Cl)cc1)C1CCCN(S(=O)(=O)c2cnc[nH]2)C1 (centres undefined)	CYP2C9 inhib 86.0, CYP2C19 inhib 92.1
CC(NS(=O)(=O)c1ccc(OCC(=O)N2CCOCC2)c(Cl)c1)c1ccccc1 (centres undefined)	CYP2C9 inhib 64
CCNc1nc(Oc2c(Cl)cccc2Cl)cc(C(F)(F)F)n1	none
Cc1sc2nc(CN3CCOCC3)nc(NS(=O)(=O)c3ccc4c(c3)OCCO4)c2c1C	CYP2C9 inhib 80
COC(=O)CC1COc2ccccc2N1C(=O)c1ccc(OC)cc1 (centres undefined)	CYP2C19 inhib 62
Cc1oc2c(C)c3oc(=O)c4c(c3cc2c1C)CCC4	CYP2C19 inhib 80
CCCn1c(=O)c2ccccc2n2c(SCCOc3ccc(C)cc3)nnc12	none (no result: PLK1 PBD inh, PLK1 inh)
O=C(O)C1(P(=O)(c2ccccc2)c2ccccc2)CCC1	none (no result: PLK1 PBD inh, PLK1 inh)
O=C(c1ccco1)N1CCN(C(c2cccs2)c2nnnn2C2CCCCC2)CC1 (centres undefined)	CYP2C9 inhib 68
CC1(C)CC(=O)c2c(O)cc(OCc3ccc([N+](=O)[O-])cc3)cc2O1	none
Cc1cc(OCC(=O)N2CCOCC2)c(C(C)C)cc1Cl	CYP2C19 inhib 80
Cc1ccc(C)c(CN2CCCNC2=O)c1	none (no result: CYP2C9 inhib, CYP2C9 act, CYP2C19 inhib, CYP2C19 act)
CC(/C=N/n1c(C2CCCCC2)n[nH]c1=S)=C\c1ccccc1	CYP2C9 inhib 61.2

Screens deposited in PubChem BioAssay by several laboratories.
